Experimental data reported in the supplement of paper PMC3334620.
Whole data set: some 33,000 sequences, median “E-score (-0.5 to 0.5)” near -0.032, cut for the highest 2% near 0.36. What follows is part of a selection rich in the highest values, with near analogues and random picks from the rest.

molecular target: T1, Sko1 (UniProt Q02100); test: PBM E-score (8-mer binding enrichment) (E-score (-0.5 to 0.5)); higher = stronger / more preferred TF binding; settings: protein concentration: 200 nM; construct: GST-full length
T1 sequence: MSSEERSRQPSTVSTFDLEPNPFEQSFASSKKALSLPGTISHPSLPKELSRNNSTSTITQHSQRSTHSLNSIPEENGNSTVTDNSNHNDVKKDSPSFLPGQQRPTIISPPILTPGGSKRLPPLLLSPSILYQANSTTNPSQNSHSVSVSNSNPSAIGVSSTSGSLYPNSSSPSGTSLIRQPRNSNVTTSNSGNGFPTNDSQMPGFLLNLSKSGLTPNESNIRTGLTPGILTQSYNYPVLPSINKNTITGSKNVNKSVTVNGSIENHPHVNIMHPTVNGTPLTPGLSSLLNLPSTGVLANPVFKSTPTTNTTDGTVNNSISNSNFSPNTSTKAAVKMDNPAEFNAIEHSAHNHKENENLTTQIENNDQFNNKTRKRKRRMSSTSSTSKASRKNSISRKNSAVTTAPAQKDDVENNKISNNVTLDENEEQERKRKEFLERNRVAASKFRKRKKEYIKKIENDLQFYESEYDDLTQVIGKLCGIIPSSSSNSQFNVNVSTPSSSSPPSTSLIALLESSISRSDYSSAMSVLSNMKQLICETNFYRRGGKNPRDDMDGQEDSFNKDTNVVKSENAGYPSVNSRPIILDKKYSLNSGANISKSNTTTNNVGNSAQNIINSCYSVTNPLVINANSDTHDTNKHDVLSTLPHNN
Experimental: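 Universal 'all 10-mer' protein binding microarrays (Agilent AMADID 015681) probed with GST-tagged S. cerevisiae TFs (full-length or DBD) made by in vitro transcription/translation (PURExpress), about 100-200 nM. Bound TF was detected with fluorescent anti-GST. Each ungapped 8-mer (which stands for itself and its reverse complement) is scored by the PBM enrichment score (E-score), a modified Wilcoxon-Mann-Whitney statistic from -0.5 to +0.5, computed with the Universal PBM Analysis Suite. Scale: above 0.35 generally sequence-specific binding.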

Row | Sequence | PBM E-score
1 | CAGTCATA | 0.0103
2 | ATTACGCA | 0.47
3 | CTCGTAAG | 0.243
4 | TATGACAA | 0.21
5 | CACCTTTC | -0.223
6 | CGATTACA | 0.106
7 | GACGCAAA | 0.347
8 | CTACGTTA | 0.406
9 | CGTCCGAC | -0.0238
10 | AAAACGTG | 0.304
11 | ACACGTGG | 0.356
12 | CCTTACCC | -0.149
13 | CCGTAGCC | -0.259
14 | AGACGTAT | 0.441
15 | AGGCACAA | -0.0774
16 | ACGACGAT | 0.127
17 | CATAAGAC | 0.1
18 | CCGTACCA | -0.118
19 | AATGGCGT | 0.387
20 | GGGGCGGA | -0.338
21 | GGTCATCA | 0.207
22 | GTGGTTAA | 0.205

Row | Sequence | PBM E-score
23 | ATTACATG | 0.324
24 | ATACGTGA | 0.426
25 | GCGTAAAC | 0.281
26 | CCATGACC | -0.0889
27 | GGGACGTA | 0.319
28 | ATACGCAG | 0.296
29 | AAAGATGG | -0.0167
30 | GAACGTGA | 0.175
31 | AGGCGTAC | 0.105
32 | GTCGATCA | -0.0654
33 | AAACGTTT | 0.275
34 | ACGTGTCA | 0.378
35 | AAAGGTAT | 0.0611
36 | GCACGTAC | 0.34
37 | CTGACGTC | 0.482
38 | CGATGACC | 0.0462
39 | ATGCGTTA | 0.247
40 | AGTAACAG | -0.0766
41 | GACGTATA | 0.453
42 | ACTTGAAA | 0.0359
43 | CAAGATTA | 0.11
44 | AAGTACAT | 0.237

Row | Sequence | PBM E-score
45 | ATGACGGA | 0.419
46 | CTTAAAGA | 0.00637
47 | CTGTTAGA | -0.0627
48 | CATCGAGA | 0.0586
49 | ATTCGTCA | 0.464
50 | GAGCTACC | -0.212
51 | CTACGTAC | 0.449
52 | ACGCCATA | 0.393
53 | GTTGACGA | 0.212
54 | AATCGTCA | 0.423
55 | GCGTATAA | 0.271
56 | CCTACGAC | 0.0224
57 | AATACGGA | 0.138
58 | ACTCGTCC | 0.0764
59 | ACTTAGTG | 0.00172
60 | CACACGCG | 0.104
61 | CGCGTACA | 0.209
62 | ACCGTAAC | -0.135
63 | AATTACTA | 0.195
64 | AAGTAAAG | -0.152
65 | AACTCGAG | -0.00786
66 | AATATGAC | 0.367

Row | Sequence | PBM E-score
67 | AAGTAGAT | -0.00622
68 | CTAGAATC | -0.0473
69 | CGTCTGCC | -0.00999
70 | CCATCATC | 0.0168
71 | ACGACGCC | 0.0289
72 | CCGTCAAC | -0.0749
73 | GTGAAGGA | -0.0285
74 | AATAGCCA | 0.204
75 | GCATCATA | 0.366
76 | CTGCGTAA | 0.397
77 | AACGGAGT | -0.09
78 | TAATGAAA | 0.24
79 | ACGAAGGG | 0.129
80 | AAATCATA | 0.204
81 | ATGTATGG | 0.0987
82 | GGGTTGTA | -0.19
83 | GTCATCAC | 0.368
84 | ACCGTCCG | -0.304
85 | CCTCGTCG | -0.233
86 | ATTACAAA | 0.234
